# From PubChem BioAssay
# Calls of active or inactive are those of the source.
# What was measured:
# [1] = tested on: Plasmodium falciparum Sir2 (PF13_0152, Sir2A); assay: Plasmodium falciparum Sir2A binding compounds – biochemical, small-molecule microarray, 635 nm fluorescence, primary screen (AID 1098); conditions: fluorescence 635 nm, higher = more signal;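 further: score merges spot fluorescence intensity with its signal-to-noise ratio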
# [2] = probe aDKK1 binding to arrayed compounds – biochemical, biotinylated probe, 635/667 nm fluorescence, primary screen (AID 1099); conditions: small-molecule microarray, higher = more signal;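 further: score merges 667nm spot fluorescence with signal to noise across triplicate slides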
# [3] = probe aCHRDL2 binding to arrayed compounds – biochemical, biotinylated probe, 635/667 nm fluorescence, primary screen (AID 1100); conditions: small-molecule microarray, higher = more signal
# [4] = change in splice reporter luminescence, either direction, cell-based, HEK293, spliceosome inhibition project, primary screen (AID 1101); conditions: HEK293 splicing luciferase reporter, 24 h, higher = more signal, called active from +8 up or from −8 down;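 further: HEK293 cells carrying a splicing-competent luciferase reporter gene; test concentration not given here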
# [5] = biological target: Fibroblast growth factor 10 (Homo sapiens) (UniProt O15520); assay: compounds binding fibroblast growth factor 10 – biochemical, small-molecule microarray, 635 nm fluorescence, primary screen (AID 1102); conditions: FGF10 binding, fluorescence 635 nm, higher = more signal
# [6] = tested on: glycogen synthase kinase-3 (GSK3A per assay name; protocol says GSK3B); assay: compounds binding glycogen synthase kinase-3 – biochemical, small-molecule microarray, 635 nm fluorescence, GSK3A, primary screen (AID 1103); conditions: fluorescence 635 nm, higher = more signal; further: the record names both GSK3A and GSK3B
# [7] = biological target: Epidermal growth factor receptor (Homo sapiens) (UniProt P00533); assay: compounds binding epidermal growth factor receptor – biochemical, small-molecule microarray, 635 nm fluorescence, primary screen (AID 1104); conditions: EGFR binding, higher = more signal;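 further: score merges 667 nm emission intensity with spot signal to noise over triplicate slides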
# [8] = biological target: Follistatin-related protein 3 (Homo sapiens) (UniProt O95633); assay: compounds binding follistatin-related protein 3 – biochemical, small-molecule microarray, 635 nm fluorescence, primary screen (AID 1105); conditions: FSTL3 binding, higher = more signal;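 further: score merges emission near 667 nm and signal to noise per printed spot across three slides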
# [9] = biological target: Dickkopf-related protein 1 (Homo sapiens) (UniProt O94907); assay: small molecules binding DKK1 protein – biochemical, small-molecule microarray, 635 nm fluorescence scan, primary screen (AID 1106); conditions: higher = more signal;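 further: score merges emission near 667 nm with signal to noise over three replicate slides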
# [10] = tested on: Inhibin beta A chain (activin A); assay: small molecules binding activin A – biochemical, small-molecule microarray, 635 nm fluorescence scan, primary screen (AID 1107); conditions: INHBA, higher = more signal;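 further: mouse activin A protein probed at 4.33 µg/mL on printed slides; score merges bound-protein fluorescence near 667 nm with spot signal-to-noise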
# [11] = tested on: Human papillomavirus type 1a protein E7 (residues 44-93); assay: small molecules binding HPV E7 44-93 – biochemical, small-molecule microarray, residues 44-93, 635 nm fluorescence, primary screen (AID 1108); conditions: fluorescence 635 nm, higher = more signal;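 further: E7 fragment applied at 1 µg/mL in TBST for 1 h at 4 C; score combines spot fluorescence with its signal to noise ratio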
# [12] = hepatitis C replication reporter changes, two-sided – Huh7 cells, luciferase reporter, HCV replication inhibitor project, primary screen (AID 1109); conditions: Huh7 HCV replicon luciferase reporter, 48 h; higher = more signal;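 further: huh7 hepatoma cells harbouring a luciferase neomycin HCV replicon reporter; luciferase luminescence as measure of HCV replicon replication; test concentration not given here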
# [13] = biological target: Left-right determination factor 2 (Homo sapiens) (UniProt O00292); assay: small molecules binding LEFTY2 protein – biochemical, small-molecule microarray, 635 nm fluorescence scan, primary screen (AID 1110); conditions: higher = more signal
# [14] = biological target: Calmodulin-1 (Homo sapiens) (UniProt P0DP23); assay: small molecules binding calmodulin-1 with EGTA – biochemical, small-molecule microarray, Cy5-labelled CALM1, profiling panel (AID 1111); conditions: Cy5-CALM1 binding fluorescence, higher = more signal;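 further: labelled calmodulin applied in Tris saline Tween buffer holding calcium plus EGTA and DTT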
# [15] = biological target: Calmodulin-1 (Homo sapiens) (UniProt P0DP23); assay: small molecules binding Ca-loaded calmodulin-1 – biochemical, small-molecule microarray, Cy5-labelled CALM1, plus calcium, artefact control for SMM control-protein annotation, profiling panel (AID 1112); conditions: Cy5-CALM1 binding fluorescence, higher = more signal;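 further: score merges spot fluorescence with signal to noise from triplicate slides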
# [16] = probe aWnt5a binding to arrayed compounds – biochemical, biotinylated probe, 635/667 nm fluorescence, primary screen (AID 1113); conditions: small-molecule microarray, higher = more signal;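 further: score merges 667 nm fluorescence intensity with signal-to-noise per printed feature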
# [17] = probe aShh binding to arrayed compounds – biochemical, biotinylated probe, 635/667 nm fluorescence, primary screen (AID 1114); conditions: small-molecule microarray, higher = more signal;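 further: probe is biotin-labelled aShh protein from a stem cell growth factor screen; measures binding of labelled protein to compounds printed on the slide; score merges feature fluorescence at 667 nm with signal-to-noise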
# [18] = probe aNog binding to arrayed compounds – biochemical, biotinylated probe, 635/667 nm fluorescence, primary screen (AID 1115); conditions: small-molecule microarray, higher = more signal;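 further: probe is biotinylated aNog protein used at 0.15 µg/mL for 1 h at 4 C; z-score combines 667 nm fluorescence of each spot with its signal to noise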
# [19] = biological target: Torsin-1A-interacting protein 1 (Homo sapiens) (UniProt Q5JTV8); assay: compound microarray binding of lysate hLAP1 – cell lysate, small-molecule microarray, COS7 lysate, 635/667 nm fluorescence, primary screen (AID 1116); conditions: 635 nm fluorescence, higher = more signal
# [20] = biological target: Alpha-bungarotoxin (Bungarus multicinctus) (UniProt P60615); assay: compounds binding labelled alpha-BTX control protein – biochemical, small-molecule microarray, Alexa647 label, 635/667 nm fluorescence, artefact control for SMM control protein annotation, profiling panel (AID 1117); conditions: alpha-BTX-A647 binding fluorescence, higher = more signal
# Sequence of Alpha-bungarotoxin (Bungarus multicinctus) (P60615 whole entry, looked up): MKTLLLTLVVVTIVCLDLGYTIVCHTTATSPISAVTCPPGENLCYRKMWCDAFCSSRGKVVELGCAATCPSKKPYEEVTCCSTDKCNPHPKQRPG
# Sequence of Torsin-1A-interacting protein 1 (Homo sapiens) (Q5JTV8 whole entry, looked up): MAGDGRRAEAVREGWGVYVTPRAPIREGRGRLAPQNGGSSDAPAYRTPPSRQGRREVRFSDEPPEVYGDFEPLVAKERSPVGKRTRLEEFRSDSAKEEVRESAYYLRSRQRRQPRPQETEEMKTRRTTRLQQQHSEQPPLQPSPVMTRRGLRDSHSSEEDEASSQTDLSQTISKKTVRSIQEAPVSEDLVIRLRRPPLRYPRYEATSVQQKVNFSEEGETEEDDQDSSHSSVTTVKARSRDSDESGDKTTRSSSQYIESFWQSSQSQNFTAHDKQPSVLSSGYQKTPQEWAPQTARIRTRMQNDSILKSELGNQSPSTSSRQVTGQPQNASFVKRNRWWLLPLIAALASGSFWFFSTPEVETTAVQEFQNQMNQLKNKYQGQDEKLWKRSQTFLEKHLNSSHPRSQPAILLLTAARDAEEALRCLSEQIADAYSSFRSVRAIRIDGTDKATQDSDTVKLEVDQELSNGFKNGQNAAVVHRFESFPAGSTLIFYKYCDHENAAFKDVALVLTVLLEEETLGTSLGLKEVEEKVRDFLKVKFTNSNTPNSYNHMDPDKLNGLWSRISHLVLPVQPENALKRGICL
# Sequence of Fibroblast growth factor 10 (Homo sapiens) (O15520 whole entry, looked up): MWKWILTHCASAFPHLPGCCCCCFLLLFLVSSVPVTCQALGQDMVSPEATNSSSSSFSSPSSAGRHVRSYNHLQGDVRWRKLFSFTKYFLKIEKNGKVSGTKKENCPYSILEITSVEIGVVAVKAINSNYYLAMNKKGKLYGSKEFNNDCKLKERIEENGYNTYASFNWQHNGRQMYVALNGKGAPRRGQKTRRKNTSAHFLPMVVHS
# Sequence of Left-right determination factor 2 (Homo sapiens) (O00292 whole entry, looked up): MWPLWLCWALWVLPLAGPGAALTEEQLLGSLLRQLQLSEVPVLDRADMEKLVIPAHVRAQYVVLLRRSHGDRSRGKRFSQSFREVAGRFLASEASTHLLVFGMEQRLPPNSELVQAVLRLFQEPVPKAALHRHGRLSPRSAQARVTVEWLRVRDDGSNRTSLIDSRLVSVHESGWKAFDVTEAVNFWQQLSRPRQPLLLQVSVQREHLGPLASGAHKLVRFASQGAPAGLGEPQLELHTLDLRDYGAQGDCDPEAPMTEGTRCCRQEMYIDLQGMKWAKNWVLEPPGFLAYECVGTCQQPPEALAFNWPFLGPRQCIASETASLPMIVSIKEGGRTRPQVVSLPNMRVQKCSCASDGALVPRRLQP
# Sequence of Follistatin-related protein 3 (Homo sapiens) (O95633 whole entry, looked up): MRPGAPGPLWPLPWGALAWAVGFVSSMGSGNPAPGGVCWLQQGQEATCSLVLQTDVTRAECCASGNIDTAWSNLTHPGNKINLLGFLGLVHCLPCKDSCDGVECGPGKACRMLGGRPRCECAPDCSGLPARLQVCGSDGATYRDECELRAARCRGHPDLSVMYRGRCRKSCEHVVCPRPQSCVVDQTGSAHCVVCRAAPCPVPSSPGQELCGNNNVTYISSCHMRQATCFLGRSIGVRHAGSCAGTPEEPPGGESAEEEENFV
# Sequence of Dickkopf-related protein 1 (Homo sapiens) (O94907 whole entry, looked up): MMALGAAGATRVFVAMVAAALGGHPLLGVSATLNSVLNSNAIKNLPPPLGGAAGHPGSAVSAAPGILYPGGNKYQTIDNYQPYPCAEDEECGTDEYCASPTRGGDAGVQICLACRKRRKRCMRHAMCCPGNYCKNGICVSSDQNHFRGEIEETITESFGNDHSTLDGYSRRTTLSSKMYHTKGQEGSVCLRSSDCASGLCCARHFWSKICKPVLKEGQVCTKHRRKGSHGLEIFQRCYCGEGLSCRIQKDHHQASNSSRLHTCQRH
# Sequence of Epidermal growth factor receptor (Homo sapiens) (P00533 whole entry, looked up): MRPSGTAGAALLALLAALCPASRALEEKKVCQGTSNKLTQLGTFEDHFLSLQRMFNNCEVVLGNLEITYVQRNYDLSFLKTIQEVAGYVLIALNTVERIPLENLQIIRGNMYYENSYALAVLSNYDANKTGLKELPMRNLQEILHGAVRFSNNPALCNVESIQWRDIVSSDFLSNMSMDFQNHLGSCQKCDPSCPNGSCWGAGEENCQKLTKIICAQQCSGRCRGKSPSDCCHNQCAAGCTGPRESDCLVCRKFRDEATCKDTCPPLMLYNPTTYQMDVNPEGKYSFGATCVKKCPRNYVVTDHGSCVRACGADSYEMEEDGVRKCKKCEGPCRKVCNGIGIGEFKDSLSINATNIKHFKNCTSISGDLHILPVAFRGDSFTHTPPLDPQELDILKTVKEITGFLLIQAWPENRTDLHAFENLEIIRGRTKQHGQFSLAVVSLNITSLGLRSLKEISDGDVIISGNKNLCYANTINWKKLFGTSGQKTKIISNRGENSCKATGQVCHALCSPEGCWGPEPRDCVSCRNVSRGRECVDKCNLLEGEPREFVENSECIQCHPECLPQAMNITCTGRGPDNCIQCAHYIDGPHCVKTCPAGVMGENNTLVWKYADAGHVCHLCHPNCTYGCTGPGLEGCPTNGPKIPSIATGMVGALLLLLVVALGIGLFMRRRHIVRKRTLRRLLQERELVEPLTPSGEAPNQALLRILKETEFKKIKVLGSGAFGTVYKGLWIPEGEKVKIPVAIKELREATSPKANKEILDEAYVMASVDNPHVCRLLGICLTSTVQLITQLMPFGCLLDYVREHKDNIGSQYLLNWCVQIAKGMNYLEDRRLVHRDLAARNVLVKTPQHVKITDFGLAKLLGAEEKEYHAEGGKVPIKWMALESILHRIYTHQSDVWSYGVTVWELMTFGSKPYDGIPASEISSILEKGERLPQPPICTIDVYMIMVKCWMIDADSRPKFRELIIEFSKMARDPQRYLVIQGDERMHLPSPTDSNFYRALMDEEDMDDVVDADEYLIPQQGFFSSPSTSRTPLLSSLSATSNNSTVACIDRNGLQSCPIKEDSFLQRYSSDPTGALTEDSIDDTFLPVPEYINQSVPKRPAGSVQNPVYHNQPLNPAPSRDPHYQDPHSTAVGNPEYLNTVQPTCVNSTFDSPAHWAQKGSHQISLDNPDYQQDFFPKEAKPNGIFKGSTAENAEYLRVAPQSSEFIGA
SMILES,composite z-score [1],composite z-score [2],composite z-score [3],z-score [4],composite z-score [5],composite z-score [6],composite z-score [7],composite z-score [8],composite z-score [9],composite z-score [10],composite z-score [11],z-score [12],composite z-score [13],composite z-score [14],composite z-score [15],composite z-score [16],composite z-score [17],composite z-score [18],composite z-score [19],composite z-score [20]
CCOc1cc(C(O)C2C=CC3C(=O)N(c4ccccc4)C(=O)C3N2Nc2ccc([N+](=O)[O-])cc2)ccc1O (stereo not given),1.33,-0.0703,-0.129,-0.214 (inactive),0.575,0.757,0.317,0.429,0.0577,0.199,0.532,-0.31,0.173,-0.085,-0.255,-0.0165,-0.0849,-0.489,0.0762,0.0502
COCC(=C=CC[C@H](O)c1ccc(OCCO)cc1)C[C@H](O)c1cc(Cl)cc(Cl)c1O,0.654,-0.268,-0.0229,-2.51 (inactive),1.55,0.26,0.0404,1.11,-0.043,0.598,1.35,-3.96,0.628,-0.281,-0.814,-0.0108,0.678,0.277,0.163,0.155
O=C1N(CCS(=O)(=O)c2ccccc2)Cc2ccccc2[C@H]2OC(c3ccc(OCCCO)cc3)=N[C@@]12CCS(=O)(=O)c1ccccc1,1.55,0.883,1.13,-0.872 (inactive),1.03,0.916,0.423,0.411,0.13,1.03,0.961,-1.55,0.558,1.25,0.38,0.115,0.0348,0.763,1.41,1.97
O=C1OCCC=C[C@H]2OC34C=CCN(Cc5ccccc5)C(=O)[C@H]3N(CCCCCCO)C(=O)[C@@H]4C12 (stereo not given in full),1.61,-0.189,0.33,-0.205 (inactive),-1.26,-0.578,-0.83,-0.435,-1.38,-0.597,1.04,-0.422,-1.06,-0.214,0.232,-0.343,-0.233,-0.402,0.366,-0.63
COCCOC(=O)N1C(=O)[C@@]2(c3cc(C#CCNC(N)=O)ccc31)[C@H](c1ccc(OCCO)cc1)N1[C@H](c3ccccc3)[C@H](c3ccccc3)OC(=O)[C@H]1[C@@H]2C(=O)N1CCc2cc(OC)c(OC)cc2C1,0.719,0.208,0.676,0.911 (inactive),0.921,0.0059,0.803,1.17,0.455,0.959,0.901,-0.966,0.603,0.243,0.273,-0.148,-0.0035,-0.0428,0.743,0.664
Cc1cc(C)cc(N2C(=O)CS(=O)(=O)C2c2cccc([N+](=O)[O-])c2)c1 (stereo not given),0.195,0.734,0.788,-0.352 (inactive),0.612,0.124,0.518,0.366,0.122,0.826,-0.489,-0.0865,0.39,1.47,0.395,-0.15,0.108,0.549,1.23,1.25
CC1CC/C=C\[C@H]2OC34C=CCN(Cc5ccccc5)C(=O)[C@H]3N(CCCCCO)C(=O)[C@@H]4C2C(=O)O1 (stereo not given in full),-0.0545,-0.425,0.144,0.537 (inactive),-0.423,-1.42,-0.713,-1.19,-0.892,-0.0407,-0.853,0.28,-0.918,-0.457,0.163,-0.0981,-0.345,-0.0704,1.04,1.39
CCOC(=O)C[C@H]1[C@H](OC(=O)Cc2ccc3c(c2)OCO3)[C@@H](NC(=O)C2CCCCC2)c2cc(OCCCO)ccc2N1C(=O)Cc1ccc(OC)cc1,0.17,-0.244,-0.214,-1.6 (inactive),0.919,0.646,0.252,0.297,0.316,0.561,1.21,-1.39,0.341,0.0855,-0.629,-0.001,-0.0626,-0.543,-0.0511,0.199
COc1ccc(NN2C(C(O)c3ccc(OC)c(OCc4ccccc4)c3)C=CC3C(=O)N(C4CCCCC4)C(=O)C32)cc1 (stereo not given),0.897,0.686,0.627,-0.306 (inactive),0.622,0.995,0.216,1,-0.228,1.13,1.4,-1.21,-0.167,1.15,0.63,0.135,0.213,0.751,0.637,1.82
CC=CC(O)C1C=CC2C(=O)N(c3ccccc3)C(=O)C2N1Nc1ccc(C(C)C)cc1 (stereo not given),0.534,0.75,0.973,-0.235 (inactive),0.878,1.24,0.122,1.3,0.14,0.841,1.42,0.837,0.363,1.42,0.138,0.0194,0.0469,1.65,0.37,1.78
CN1CCC(CCCO)=CC1c1ccc(CN2CCCC2)cc1 (stereo not given),0.988,0.331,0.756,0.873 (inactive),1.3,1.3,1.64,1.48,1.74,1.86,1.25,-1.94,1.3,-0.561,-0.938,0.0215,0.441,0.215,1.49,1.34
